The list is not random: actives were taken first. Their share in the collection is about 4.4%.
tim10-1 inh: tim10-1 yeast growth inhibition | S. cerevisiae tim10-1 ts strain growth, BacTiter-Glo, 24 h | inhibition, % at 20 µM | hit rate 2.2% among 330,000 | AID 463190;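 active means inhibition of at least 40%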;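 further: mutant grown at 25 °C; 0% = DMSO wells with yeast and 100% = wells holding no yeast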
TIM10 inh: growth inhibitors of TIM10 yeast strain. S. cerevisiae TIM10 strain growth, BacTiter-Glo luminescence, 24 h. inhibition, % at 10 µM. hit rate 1.4% among 330,000;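 active means inhibition of 40% or more at the single tested concentration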;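 further: wild-type TIM10 isogenic control strain grown at permissive 25 °C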
PfHsp90 set2: reduces growth (ATP signal) of yeast expressing P. falciparum Hsp90; AID 504621; hit rate 0.32% among 310,000; inhibition, % at 9.4 µM; S. cerevisiae expressing PfHsp90, BacTiter-Glo ATP, 48 h; yeast lacking PDR1 and PDR3 efflux regulators;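 active means every replicate shows inhibition above about 80%, whatever the replicate mean, limit read from the data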;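 further: 0% = DMSO neutral controls and 100% = 20 µM radicicol positive controls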
tim23-1 inh: growth inhibitors of tim23-1 mutant yeast; S. cerevisiae tim23-1 growth, BacTiter-Glo luminescence, 24 h; inhibition, % at 20 µM; hit rate 1.3% among 330,000;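 active means growth inhibition of the mutant yeast at or above 50%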;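 further: temperature-sensitive mutant grown at 25 °C; plate controls were DMSO-treated mutant yeast for no effect and medium wells lacking yeast for full effect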
SKKanGAS inh: SKKanGAS growth inhibition. S. pyogenes SKKanGAS, kanamycin growth, BacTiter-Glo, 6 h. inhibition, % at 7.5 µM. hit rate 1.3% among 300,000. AID 1662;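 active means mean replicate score, as percent of positive control median, at least 50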;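 further: strain carries kanamycin resistance gene driven by streptokinase promoter and grows in 40 µg/ml kanamycin; loss of luminescence reflects streptokinase promoter inhibition or plain growth inhibition; 0% = median of DMSO wells and 100% = positive control at its reference dose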
tim10-1 confirm: confirmation of tim10-1 mutant yeast growth inhibitors. shares compounds with tim10-1 inh. S. cerevisiae tim10-1 ts strain growth, BacTiter-Glo, 24 h. inhibition, % at 20 µM. hit rate 56% among 7,400. AID 463213;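 active means inhibition of yeast growth at or above a set limit in either of two repeat tests at 20 µM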;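 further: tim10-1 mutant grown at permissive 25 °C to find synthetic lethal compounds; 0% = DMSO yeast wells and 100% = medium wells without yeast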
tim10 confirm: TIM10 yeast growth inhibition, confirmed. S. cerevisiae tim10 strain growth, BacTiter-Glo luminescence, 24 h. hit rate 63% among 4,600. inhibition, % at 10 µM. AID 463215. shares compounds with TIM10 inh;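 active means inhibition of yeast growth at or above a set limit in either of two replicates at 10 µM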;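 further: this counterscreen used the strain with wild-type TIM10; 0% = yeast with DMSO and 100% = medium wells lacking yeast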
tim23-1 confirm: tim23-1 yeast growth inhibition, confirmed; hit rate 83% among 4,400; AID 463218; S. cerevisiae tim23-1 growth, BacTiter-Glo luminescence, 24 h; shares compounds with tim23-1 inh; inhibition, % at 20 µM;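 active means inhibition above about 39% in either of two replicate wells at 20 µM, limit read from the data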;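 further: temperature-sensitive tim23-1 mutant grown at 25 °C; 0% = DMSO wells with yeast and 100% = medium wells without yeast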
Numbers without * were called inactive.

`C/C(=N/NS(=O)(=O)c1ccc(C)cc1)c1cccc(NC(=O)c2cccc(Cl)c2)c1` gave tim10-1 inh 8, TIM10 inh 11, PfHsp90 set2 -12, tim23-1 inh 20 and SKKanGAS inh 34.
`Cc1cc(C)c2sc(NC(=O)C3CC3)nc2c1` gave tim10-1 inh 47*, TIM10 inh 42*, PfHsp90 set2 22, tim23-1 inh 61*, SKKanGAS inh 0, tim10-1 confirm 32*, tim10 confirm 34* and tim23-1 confirm 65*.
For O=C(NC(Cc1ccccc1)C(=O)O)c1cccnc1Cl (stereo unspecified) the results were tim10-1 inh -4, TIM10 inh -3, PfHsp90 set2 1, tim23-1 inh 0 and SKKanGAS inh 3.
`CCOc1ccccc1N1CCN(C(=O)c2c(Cl)cnn2C)CC1` gave tim10-1 inh -1, TIM10 inh 12, PfHsp90 set2 -12, tim23-1 inh -1 and SKKanGAS inh 9.
`COC(=O)COc1ccccc1C(N)=O` gave tim10-1 inh -2, TIM10 inh -5, PfHsp90 set2 12, tim23-1 inh 10 and SKKanGAS inh -4.
Screening CC(N)C(=O)NC(C(=O)N1CCCC1C(=O)NC(c1ccccc1)c1ccccc1)C(C)C (stereo unspecified) returned tim10-1 inh -7, TIM10 inh 14, PfHsp90 set2 1 and tim23-1 inh 6.
Cc1cc(C)cc(OC(=O)CS(=O)c2ccc(C(F)(F)F)cc2[N+](=O)[O-])c1 (stereo unspecified) was read as tim10-1 inh 51*, TIM10 inh 31, PfHsp90 set2 -46, tim23-1 inh 66*, SKKanGAS inh 11, tim10-1 confirm 28* and tim23-1 confirm 68*.
`Cc1cnc(NC(=O)CCCNC(=O)c2ccc(Cl)cc2)s1` gave tim10-1 inh 4, TIM10 inh 12, PfHsp90 set2 3 and tim23-1 inh 11.
For CC(C#N)Sc1ccc(S(=O)(=O)N2CCCC2)cn1 (stereo unspecified) the results were tim10-1 inh 7, TIM10 inh 1, PfHsp90 set2 1 and tim23-1 inh 9.
For Cc1ccc(Cn2c(O)c(N=O)c3ccccc32)cc1 the results were tim10-1 inh 31, TIM10 inh 16, PfHsp90 set2 16, tim23-1 inh 26 and SKKanGAS inh 10.
Screening O=C(COC(=O)c1ccc([N+](=O)[O-])s1)NCc1ccccc1 returned tim10-1 inh 41*, TIM10 inh 54*, PfHsp90 set2 9, tim23-1 inh 51*, SKKanGAS inh 3, tim10-1 confirm 41*, tim10 confirm 32* and tim23-1 confirm 33.
COc1ccc(Nc2nc(-c3ccncc3)nc3ccccc23)cc1 was read as tim10-1 inh 26, TIM10 inh 26, PfHsp90 set2 -23, tim23-1 inh 29 and SKKanGAS inh 15.
`O=C1C(Cl)=C(NCc2cccnc2)C(=O)c2ccccc21` gave tim10-1 inh 45*, TIM10 inh 39, PfHsp90 set2 4, tim23-1 inh 69*, SKKanGAS inh 0, tim10-1 confirm 30 and tim23-1 confirm 64*.
Screening CCN(C(=O)c1ccco1)c1nc(CC(=O)Nc2ccc(Cl)cc2)cs1 returned tim10-1 inh -1, TIM10 inh 20, PfHsp90 set2 -15, tim23-1 inh 24 and SKKanGAS inh 0.
Cc1ccc(O)c(-c2cc(C(F)(F)C(F)F)[nH]n2)c1 was read as tim10-1 inh 24, TIM10 inh 33, PfHsp90 set2 0, tim23-1 inh 28 and SKKanGAS inh -13.
Screening CCc1ccc(NC(=O)CC2C(=O)N(c3cccc(C)c3)C(=O)N2C2CC2)cc1 (stereo unspecified) returned tim10-1 inh 20, TIM10 inh 12, PfHsp90 set2 -20, tim23-1 inh 19 and SKKanGAS inh 3.
Screening Cc1cc(C)c2c(CCl)cc(=O)oc2c1 returned tim10-1 inh 49*, TIM10 inh 42*, tim23-1 inh 62*, SKKanGAS inh -2, tim10-1 confirm 40*, tim10 confirm 40* and tim23-1 confirm 53*.
For CCOC(=O)CSC1=NC(=O)/C(=C/c2ccc(Br)cc2)S1 the results were tim10-1 inh 49*, TIM10 inh 61*, PfHsp90 set2 -71, tim23-1 inh 61*, SKKanGAS inh 16, tim10-1 confirm 62*, tim10 confirm 52* and tim23-1 confirm 70*.
Screening CC1CCCCN1C(=O)CN1CCN(S(=O)(=O)c2ccc(Br)cc2Cl)CC1 (stereo unspecified) returned tim10-1 inh 43*, TIM10 inh 29, PfHsp90 set2 -10, tim23-1 inh 52*, tim10-1 confirm 27 and tim23-1 confirm 43*.
`COc1ccccc1OCc1cc(C(=O)N2CCN(C)C(c3ccccc3)C2)no1` (stereo unspecified) gave tim10-1 inh 52*, TIM10 inh 29, PfHsp90 set2 107*, tim23-1 inh 55*, SKKanGAS inh -5, tim10-1 confirm 27 and tim23-1 confirm 37.
`Cc1cc(SCC(=O)N/N=C/c2ccc(O)c(O)c2)nc2ccccc12` gave tim10-1 inh -2, TIM10 inh -10, PfHsp90 set2 -4, tim23-1 inh 11 and SKKanGAS inh -1.
Cc1ccc(/C(N)=N/OC(=O)CCc2ccccc2)cc1 was read as tim10-1 inh 46*, TIM10 inh 55*, PfHsp90 set2 -25, tim23-1 inh 75*, SKKanGAS inh 5, tim10-1 confirm 49*, tim10 confirm 60* and tim23-1 confirm 61*.
`Cc1ccc(-c2nc(N/N=C/c3cccnc3)c3ccccc3n2)cc1` gave tim10-1 inh 76*, TIM10 inh 66*, PfHsp90 set2 17, tim23-1 inh 84*, SKKanGAS inh 15, tim10-1 confirm 74*, tim10 confirm 59* and tim23-1 confirm 85*.
For Cc1ccccc1CN1[C@@H]2c3ccccc3C[C@@H]2OCCS1(=O)=O the results were tim10-1 inh 12, TIM10 inh -6, PfHsp90 set2 29, tim23-1 inh 26 and SKKanGAS inh 1.
For O=C(/C=C\c1ccccc1OC(=O)c1ccccc1F)c1cc2ccccc2o1 the results were tim10-1 inh 55*, TIM10 inh 48*, PfHsp90 set2 -26, tim23-1 inh 59*, SKKanGAS inh -6, tim10-1 confirm 34*, tim10 confirm 23 and tim23-1 confirm 50*.
For COc1ccc(S(=O)(=O)Nc2ccc(S(=O)(=O)Nc3cc(C)nc(C)n3)cc2)cc1OC the results were tim10-1 inh -5, TIM10 inh 4, PfHsp90 set2 3, tim23-1 inh 2 and SKKanGAS inh -4.
`CN(CC1CCOCC1)C(=O)CC1C(=O)NCCN1Cc1cccc(F)c1` (stereo unspecified) gave tim10-1 inh 9, TIM10 inh -7, PfHsp90 set2 -4, tim23-1 inh -9 and SKKanGAS inh 0.

Screening data (PubChem BioAssay)
